GRIN3A LBD mod = modulates the human NR3A ligand-binding domain. NR3A LBD differential scanning fluorimetry, Tm shift; 0% = protein alone, 100% = glycine-bound protein. AID 1259313. Tm shift relative to glycine control, % at 25 µM. actives 2.5% (n = 340,000);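 active means melting temperature shift of at least 10% of the positive control shift, at one fixed dose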
Mdm2-MdmX inh = human Mdm2/MdmX binding inhibition; SaOS-2 split-luciferase Mdm2/MdmX complementation, luminescence; AID 485346; actives 3% (n = 330,000); inhibition, % at 8 µM;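 active means inhibition of at least 50% at 8 µM in the primary screen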
Target sequence (O15151 whole entry, looked up): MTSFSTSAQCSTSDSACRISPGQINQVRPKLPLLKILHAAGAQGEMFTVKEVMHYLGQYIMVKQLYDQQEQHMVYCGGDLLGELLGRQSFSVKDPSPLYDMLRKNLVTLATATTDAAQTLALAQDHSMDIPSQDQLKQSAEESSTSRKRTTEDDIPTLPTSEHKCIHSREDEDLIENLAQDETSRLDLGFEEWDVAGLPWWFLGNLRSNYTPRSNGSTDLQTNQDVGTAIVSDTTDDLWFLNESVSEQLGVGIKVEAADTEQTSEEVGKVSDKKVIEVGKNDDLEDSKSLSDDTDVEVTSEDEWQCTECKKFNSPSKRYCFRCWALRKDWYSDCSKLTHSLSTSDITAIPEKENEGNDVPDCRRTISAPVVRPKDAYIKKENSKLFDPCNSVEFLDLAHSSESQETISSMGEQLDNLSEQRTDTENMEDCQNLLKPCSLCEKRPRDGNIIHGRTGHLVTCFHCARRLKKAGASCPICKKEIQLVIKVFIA
Target sequence (Q00987 whole entry, looked up): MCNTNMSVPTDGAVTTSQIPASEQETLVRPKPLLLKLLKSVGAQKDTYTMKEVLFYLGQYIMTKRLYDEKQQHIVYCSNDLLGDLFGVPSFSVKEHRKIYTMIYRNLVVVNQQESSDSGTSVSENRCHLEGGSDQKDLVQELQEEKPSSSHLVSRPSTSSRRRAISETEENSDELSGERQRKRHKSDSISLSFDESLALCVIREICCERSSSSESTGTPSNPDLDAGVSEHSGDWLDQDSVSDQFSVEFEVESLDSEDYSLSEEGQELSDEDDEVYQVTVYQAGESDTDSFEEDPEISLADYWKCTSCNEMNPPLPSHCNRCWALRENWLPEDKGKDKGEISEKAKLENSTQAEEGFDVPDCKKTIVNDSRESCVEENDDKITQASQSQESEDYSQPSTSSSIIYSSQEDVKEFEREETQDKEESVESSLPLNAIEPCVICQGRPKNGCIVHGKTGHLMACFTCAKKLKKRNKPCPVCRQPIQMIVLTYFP
SKKanGAS inh = blocks kanamycin growth of S. pyogenes SKKanGAS strain. inhibition, % at 7.5 µM. BacTiter-Glo, 6 h. actives 1.3% (n = 300,000);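 active means mean replicate score, as percent of positive control median, at least 50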;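 further: strain carries kanamycin resistance gene driven by streptokinase promoter and grows in 40 µg/ml kanamycin; loss of luminescence reflects streptokinase promoter inhibition or plain growth inhibition; 0% = median of DMSO wells and 100% = positive control at its reference dose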
CSC inhib = cancer stem cell inhibition; actives 1.1% (n = 300,000); inhibition, % at 7.5 µM; cancer stem cell-like cells viability, luminescence; AID 2717; in the data active means inhibition above about 75%; tested in HMLE shEcad cells
Beta apoptosis = beta cell apoptosis inhibition; INS-1E cytokine-induced death, ATP luminescence, 48 h; percent of positive-control rescue, neutral wells zero; protection from apoptosis, % (test concentration not listed); actives 0.8% (n = 300,000); AID 435005;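 active means Every replicate reaches about 75%, or at least half do and their mean reaches it too, limit read from the data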;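 further: 0% = cytokine-treated negative control wells and 100% = positive control rescue; higher means more ATP so stronger rescue from cytokine killing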
MPTP inh = permeability transition pore inhibition | isolated mouse mitochondria, Ca2+ swelling absorbance, 30 min | inhibition, % at 10 µM | actives 1.4% (n = 360,000);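 active means inhibition of 50% or more, scaled per plate between neutral and stimulator controls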;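 further: 0% = DMSO wells given calcium and 100% = 1 mM EGTA wells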
Numbers without * were called inactive; nt = no result given. This is a sample that favours compounds with a hit; in the whole collection about 6.9% have one here.

SMILES	GRIN3A LBD mod	Mdm2-MdmX inh	SKKanGAS inh	CSC inhib	Beta apoptosis	MPTP inh
Oc1ccc(/C=C/c2ccc3cccc(O)c3n2)cc1Br	30*	-1	89*	93*	13	5
O=C(NNS(=O)(=O)c1ccc(Br)cc1)NC1CCCCC1	13*	-2	2	-4	-2	-1
O=C(Nc1ccc(F)cc1)Nc1ccc(NC(=O)c2ccccc2O)cc1	32*	12	-4	29	-22	9
COc1cnc(-c2ccccn2)nc1Oc1ccccc1Cl	0	-21	71*	-14	11	0
CCN(CC(=O)Nc1ccccc1C(F)(F)F)C(=O)c1cc(-c2ccccc2)nn1-c1ccccc1	4	14	51*	nt	-1	-1
Cc1ccccc1OCCCc1c(C)n[nH]c1C	-2	-7	64*	-13	4	0
CCOC(=O)c1[nH]c2ccc(OC)cc2c1NC(=S)N1CCN(c2cccc(C)c2C)CC1	12*	46	23	nt	nt	2
CC(=O)NS(=O)(=O)c1ccc(N=c2ssc3c2-c2ccc(C)cc2NC3(C)C)cc1	-12	4	82*	44	-2	-3
Cc1cc(N/N=C/c2ccc(O)c(C)c2O)nc(-c2ccccc2O)n1	32*	nt	58*	113*	16	4
COc1ccc(/C=C/C(=O)NC(=S)NNC(=O)c2cccnc2)cc1	-23	-14	60*	13	7	2
S=C(NCc1ccncc1)Nc1ccccc1	-1	11	5	-17	5	-1
CCOC(=O)N(C)c1c(CC)nc2c(OCc3cc(Cl)cc(Cl)c3)cccn12	nt	nt	nt	nt	nt	2
CC(=O)Nc1ccc(-c2csc(NC(=O)Cc3cccc(F)c3)n2)cc1	4	18	-12	90*	10	-3
O=C1CC(=O)Nc2cc(S(=O)(=O)Nc3ccc(F)cc3Cl)ccc2N1	-1	7	1	nt	-8	-1
O=C(Nc1nnc(-c2cccs2)o1)c1cccc(F)c1	-4	25	85*	24	-1	-2
CC1O[C@@H](OCC2O[C@@H](Oc3cc(O)c4c(c3)OC(c3ccc(O)cc3)CC4=O)[C@H](O)[C@@H](O)[C@@H]2O)[C@H](O)[C@H](O)[C@H]1O (some centres not stated)	1	2	nt	1	-4	0
NS(=O)(=O)c1ccc(CCNC(=O)c2ccccc2-c2ccccc2)cc1	-1	2	-3	-3	-6	0
Cc1ccccc1Nc1nc(N)c2ccccc2n1	6	-184	18	29	25	2
O=C(NC12CC3CC(CC(C3)C1)C2)c1ccc(-c2ccc(Br)cc2)o1	-1	-16	56*	6	18	26
Cc1onc(-c2ccccc2)c1C(=O)Nc1ccc(S(=O)(=O)N2CCOCC2)cc1	2	15	-2	2	-5	0
CCN1CC(c2ccccc2)C(c2ccc(Cl)cc2)=N1 (configuration not stated)	12*	16	-1	-10	-2	5
CC(C)CNC(=O)c1ccccc1NC(=O)CSCc1ccccc1	14*	-16	-2	0	-4	-3
Cc1cnc(Nc2nc3ccccc3o2)nc1C(=O)Nc1cccc(C(F)(F)F)c1	-3	38	21	-12	9	4
O=C(c1ccccc1F)N1CCN(c2ccccc2F)CC1	12*	15	10	-17	3	0
O=S(=O)(Nc1cccc(S(=O)(=O)N2CCCCC2)c1)c1ccccc1F	-1	14	nt	-9	-4	0
SMILES	GRIN3A LBD mod	Mdm2-MdmX inh	SKKanGAS inh	CSC inhib	Beta apoptosis	MPTP inh
O=C(NNC(=S)NC(=O)c1ccccc1[N+](=O)[O-])c1ccc(Cl)cc1Cl	-4	7	48	-16	8	0
S=C(NCCN1CCOCC1)Nc1ccc(Cl)cc1Cl	12*	-24	-10	2	1	0
O=C(C(=O)N1CCN(C(=O)c2ccco2)CC1)c1ccccc1	nt	nt	nt	nt	nt	-1
Cc1ccc(N2C(S)=C(C#N)C(=O)NC23CCCCC3)cc1	0	1	2	6	-4	0
COc1ccccc1CNC(=O)CCc1nnc2ccc(NCCCN3CCCC3=O)nn12	-1	17	3	-19	-1	-1
CCOc1ccccc1C(=O)Nc1cc(C)ccc1NC(=O)c1ccco1	1	4	-6	5	-1	0
O=C(Nc1ccc(N2CCN(C(=O)c3ccco3)CC2)cc1)c1ccc([N+](=O)[O-])cc1Cl	-2	23	5	6	1	-1
O=C(N/N=C/c1c[nH]c2ccc(Br)cc12)c1ccncc1	26*	2	-2	-8	-5	0
Cc1ccc(C2=CC(=O)C[C@H](c3ccc4c(c3)OCO4)C2)cc1	-3	23	nt	42	-3	1
O=C(Cn1c(=O)oc2ccccc21)Nc1nc(-c2ccc(Br)cc2)cs1	15*	4	2	-12	4	17
CN(C)c1ccc(Nc2nc(N)c3ccccc3n2)cc1	-8	26	37	nt	nt	0
Oc1ccc(-c2nccc(-c3ccc(Br)cc3)n2)cc1	37*	-27	16	51	-2	3
Cc1occc1C(=O)NNC(=S)NC(=O)COc1ccc(Cl)cc1Cl	-3	7	78*	nt	-5	1
Cc1cccc(N2C(=O)N3[C@H](c4ccc(Cl)cc4)[C@@H]4C(=O)N(C5CCCCC5)C(=O)[C@@H]4[C@]3(Cc3ccc(Cl)cc3)C2=O)c1	21*	24	-2	9	-2	3
Cc1ccc(NC(=S)N(Cc2ccc(Br)cc2)Cc2ccc(C(=O)O)cc2)cc1C	-7	-26	53*	4	0	-1
C/C(=N\NC(=S)NCCc1ccccc1)c1ccc(O)cc1O	17*	-3	-8	nt	18	2
CCc1ccc(CN(C)C(=O)c2cc(COc3cc(C)c(Cl)c(C)c3)on2)nc1	3	43	-5	35	-14	1
CCN(CC)CCNC(=O)c1ccc(NC(=O)C2CC(=O)N(c3ccc4c(c3)OCCO4)C2)cc1 (configuration not stated)	1	10	-2	-11	2	-2
CCOC(=O)c1sc(Nc2nc(C)cc(OC)n2)nc1C	1	6	23	-4	14	0
CC(C)c1ccc(S(=O)(=O)/N=C2/C=C(Sc3ncn[nH]3)C(=O)c3ccccc32)cc1	-7	nt	nt	105*	132*	1
CC(=O)Nc1ccc(NC(=O)c2ccc(NS(=O)(=O)c3cc(C(C)(C)C)cc(C)c3C)cc2)cc1	26*	-14	8	31	-8	-5
Cc1cc(-n2c(SCC(=O)NCCC3=CCCCC3)nc3n[nH]c(C)c3c2=N)ccc1Cl	-6	36	8	29	37	0

Source: PubChem BioAssay (several laboratories)
